Screen size: about 190,000 compounds; about 810 (0.43%) were called active. The list comes from a sample in which actives are over-represented; it also holds similar structures and randomly drawn compounds. A number with no mark means an inactive call. No stated cut-off is given here; in the data, active means inhibition above about 50%; inactive means the rest.
These compounds were tested against Mannose-6-phosphate isomerase (Homo sapiens) (UniProt P34949) (assay: inhibitors of human PMI, primary screen, biochemical, fluorescence intensity, coupled assay (AID 1209;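 further: plate controls were DMSO vehicle for no effect and wells lacking substrate for full effect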)). Details: purified PMI enzyme, at 20 µM, active compounds read high.
Mannose-6-phosphate isomerase (Homo sapiens), sequence (P34949 whole entry, looked up): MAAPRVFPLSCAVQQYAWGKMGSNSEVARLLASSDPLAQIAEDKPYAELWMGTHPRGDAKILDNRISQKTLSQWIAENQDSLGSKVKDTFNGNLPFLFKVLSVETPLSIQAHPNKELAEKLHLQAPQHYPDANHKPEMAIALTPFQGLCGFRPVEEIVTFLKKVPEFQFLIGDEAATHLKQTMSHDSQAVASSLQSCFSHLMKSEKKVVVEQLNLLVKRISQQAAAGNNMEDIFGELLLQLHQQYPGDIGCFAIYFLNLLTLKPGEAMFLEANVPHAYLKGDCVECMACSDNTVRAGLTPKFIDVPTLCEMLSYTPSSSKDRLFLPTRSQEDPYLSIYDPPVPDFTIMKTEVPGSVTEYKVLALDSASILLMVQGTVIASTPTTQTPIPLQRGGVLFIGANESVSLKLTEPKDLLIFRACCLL
`O=C(COc1ccccc1)NCC(=O)Nc1ccc(S(=O)(=O)NCc2ccco2)cc1` showed an inhibition of 9.9%.
`O=C(CCc1nc2ccccc2[nH]c1=O)OCC(=O)c1ccc(Cl)cc1` gave an inhibition of 2.3%.
For `COc1c(/C=N/Nc2ccc([N+](=O)[O-])cc2[N+](=O)[O-])c(C)nn1-c1ccccc1`, the inhibition was 8.9%.
`COc1cccc(-c2nc(CS(=O)(=O)CC(=O)Nc3cccc(C)c3C)c(C)o2)c1` gave an inhibition of 7.1%.
In the case of `O=C(Nc1cccc(S(=O)(=O)N2CCCC2)c1)c1ccc2ccccc2n1`, the inhibition was 10%.
Work on `Oc1cccc(C=NCc2ccccc2)c1O` yielded an inhibition of 49.6%.
For `CCOC(=O)c1c2ccc(OCC(=O)N/N=C/c3ccc(Cl)cc3)cc2n2ccccc12`, the inhibition was 33.2%.
`CC(C)NC(=S)Nc1cccc2cnccc12` was tested, and the inhibition was -4.7%.
With `CCNc1nc(N2CCOCC2)nc(N(c2ccccc2)c2ccccc2)n1` the inhibition was 13%.
With `CC(C)c1nc(CN2CCCCC2)cc(=O)[nH]1` the inhibition was 8.6%.
`Cc1c(N=Nc2ccc(O)cc2)c(=O)n(-c2ccccc2)n1C` showed an inhibition of 15.5%.
`CCCC(=O)NCCCc1nc2ccccc2n1C(C)C` gave an inhibition of 2.7%.
`COc1ccc(Br)cc1C1CC(=O)N2CN(Cc3ccccc3)CSC2=C1C#N` (configuration not stated) gave an inhibition of 34.2%.
Compound `COc1ccc(CCNC(=O)C2CC(=O)N(CCc3ccccc3)C2)cc1OC` (configuration not stated) has an inhibition of 0%.
With `Cn1c(=O)n(C)c2cc(S(=O)(=O)Nc3cc(Cl)ccc3O)ccc21` the inhibition was 9.8%.
In the case of `CCCCCNC(=O)c1ccc2c(=O)n(CCOC)c(=O)[nH]c2c1`, the inhibition was -5.7%.
`O=C(Nc1ccc2c(c1)OCCO2)c1ccc2ccccc2n1` showed an inhibition of -3.6%.
For `Cc1ccc(NC(=O)CSc2nnc(-c3ccncc3)n2C)cc1S(=O)(=O)N1CCOCC1`, the inhibition was -7.6%.
With `CCNC(=O)CC1SC(=Nc2ccc(C)cc2)NC1=O` (configuration not stated) the inhibition was -4.7%.
`Cc1nccn1CC(=O)N/N=C/c1cccc(O)c1` was tested, and the inhibition was 7.9%.
Compound `COC(=O)c1ccc2c(=O)n(-c3ccccc3)c(=S)[nH]c2c1` has an inhibition of 0.9%.
With `COC(=O)c1cc(-c2ccccc2)n[nH]1` the inhibition was 7.7%.
For `Oc1ccc(F)c2cccnc12`, the inhibition was 50.9% (active).
`O=C(O)/C=C/c1ccc(O)c(O)c1` was tested, and the inhibition was 56.4% (active).
With `CCOc1ccc2c(c1)n([O-])c1c([n+]2=O)CCCC1` the inhibition was 56.8% (active).
For `CC(=O)CC(C)=NCCN=C(C)CC(C)=O`, the inhibition was -3.7%.
In the case of `COc1cccc(-n2c(SCC(N)=O)nc3ccccc3c2=O)c1`, the inhibition was 2.2%.
`Cc1cc(=O)[nH]c(Nc2cccc(C(F)(F)F)c2)n1` gave an inhibition of -10.3%.
`Cc1cc(=O)n(-c2ccc(C(=O)O)cc2)[nH]1` showed an inhibition of -22.8%.
Work on `CC1(C)CC(N2CCCCC2)=CC(=[N+]2CCCCC2)C1` yielded an inhibition of 34.9%.
In the case of `O=C(CSCc1ccc(Cl)cc1)Nc1ccc(S(=O)(=O)N2CCOCC2)cc1`, the inhibition was 11.5%.
With `O=C1/C(=C/Nc2ccc3c(c2)OCO3)CCc2ccccc21` the inhibition was 96.4% (active).
With `Cc1ccc(N(C(C)C(=O)Nc2c(C)n(C)n(-c3ccccc3)c2=O)S(C)(=O)=O)cc1C` (configuration not stated) the inhibition was -4.4%.
In the case of `CCOC(=O)c1c(NC(=O)CSc2nnc(Cc3ccccc3)o2)sc(C(C)=O)c1C`, the inhibition was 9.9%.
With `CC(NC(=O)Nc1ccc2c(c1)OCO2)C1CCCO1` (configuration not stated) the inhibition was 0.5%.
`COc1ccc2ccccc2c1/C=N/NC(=O)c1sc(N)c(C#N)c1C` gave an inhibition of 12.9%.
With `Cc1nc2ccc(NC(=O)N(C(C)C)C(C)C)cc2s1` the inhibition was 3%.
For `O=C(/C=C/c1ccc(Br)cc1)c1ccc(NC2=NCCCS2)cc1`, the inhibition was 1.6%.
Work on `Cc1ccc(-c2nnc(CSc3nc4cc5c(cc4cc3C)OCO5)o2)cc1` yielded an inhibition of 15.5%.
Compound `Cn1c(=O)c(=O)n(C)c2cc(S(=O)(=O)N3CCC(Cc4ccccc4)CC3)ccc21` has an inhibition of 0.3%.
`N=C1C=CC=C2C1=NC1(CCCCC1)N2O` was tested, and the inhibition was 72.2% (active).
With `Cc1sc(NC(=O)c2ccccc2)c(C(=O)c2ccccc2)c1C` the inhibition was 57.2% (active).
With `Cc1cc2cc(C=O)c(Cl)nc2cc1C` the inhibition was 61.2% (active).
Compound `Cc1csc(NC(=O)c2cc(C)oc2C)n1` has an inhibition of -8.4%.
With `CCC(=O)Nc1ccc2ccccc2c1` the inhibition was 12%.
Work on `N#Cc1ccc(OCC(=O)NCCc2ccc(S(N)(=O)=O)cc2)cc1` yielded an inhibition of -7%.
`O=C(O)c1nn(-c2ccccc2)c(-c2ccccc2)c1C(=O)c1ccccc1` showed an inhibition of -12.5%.
Compound `CCOC(=O)/C(C(=O)Nc1ccc(Br)cc1)=C1/NC(C)(C)Cc2ccccc21` has an inhibition of 3.3%.
With `Nc1cc2nsnc2cc1Br` the inhibition was 61% (active).
Work on `Cc1cc(C)n(-c2cc(N3CCN(S(=O)(=O)c4ccc(Br)cc4)CC3)ccc2[N+](=O)[O-])n1` yielded an inhibition of 13.5%.
`Cc1nnsc1SC(C)C(=O)O` (configuration not stated) was tested, and the inhibition was 64.6% (active).
`Cc1ccc(SCC(=O)NC(=O)NCc2ccco2)cc1C` showed an inhibition of -3.3%.
In the case of `CC(=O)NC1=NN(C(C)=O)C(c2ccccc2)S1` (configuration not stated), the inhibition was 10.4%.
`O=C(O)CCC(=O)Nc1ccc(Cc2ccc(NC(=O)CCC(=O)O)c(O)c2)cc1O` showed an inhibition of -9.3%.
For `O=c1c2ccccc2sn1-c1cc(S(=O)(=O)N2CCOCC2)ccc1N1CCOCC1`, the inhibition was 104% (active).
`COC1=C(N)C(=O)c2nc(-c3nc(C(=O)O)c(C)c(-c4ccc(OC)c(OC)c4O)c3N)ccc2C1=O` was tested, and the inhibition was 56% (active).
Compound `O=C(NC1CCCCC1)C(=S)N1CCOCC1` has an inhibition of 10.9%.
For `COC(=O)CCC(=O)Nc1cc(S(=O)(=O)Nc2ccc(Cl)cc2)ccc1N1CCOCC1`, the inhibition was 21.8%.
For `Cc1oc2c(c1C(=O)N1CCC(C)CC1)C(=O)c1ccccc1C2=O`, the inhibition was 1.3%.
In the case of `Cc1sc(/N=C/c2c(O)ccc3ccccc23)c(C#N)c1C`, the inhibition was -6%.
With `COC(=O)c1cc(=O)nc2sc(-c3ccc(F)cc3)nn12` the inhibition was 72.4% (active).
With `COc1ccc(OC)c(NC2c3ccccc3C(=O)N2c2cccnc2)c1` (configuration not stated) the inhibition was -11.1%.
In the case of `CC(C)(C)C1=CC(=O)C(=O)C(C(C)(C)C)=C1`, the inhibition was 61.2% (active).
In the case of `CC(C)c1nnc(NC(=O)CSc2ncn[nH]2)s1`, the inhibition was 10.7%.
`Oc1ccc2ccccc2c1/C=N/c1nccs1` gave an inhibition of 39.6%.
In the case of `C=CCn1c(Cc2cccs2)nnc1SCC(=O)Nc1ccc(OC)c(OC)c1`, the inhibition was 5.9%.
With `Nc1cccc2cnccc12` the inhibition was 68.5% (active).
Work on `COc1ccc(F)cc1C(=O)C1CCCN(C(=O)C2=C(C)OCCO2)C1` (configuration not stated) yielded an inhibition of 5.1%.
`CCN=c1scc(-c2ccco2)n1/N=C/c1ccc(OC)c(O)c1` showed an inhibition of -0.4%.
`Fc1ccccc1NC(=S)Nc1cccc2cnccc12` was tested, and the inhibition was 33.9%.
With `O=C(NCc1cccs1)c1cccc(Nc2nc3ccc(Br)cc3[nH]2)c1` the inhibition was 15.4%.
With `COc1ccc(OC)c(Nc2nc(=O)c3cccnc3s2)c1` the inhibition was 68.3% (active).
For `COc1ccccc1NC(=S)Nc1cccc2cnccc12`, the inhibition was 69.6% (active).
`Cc1c(Cc2ccc3c(c2)OCO3)sc(NC(=O)c2ccccc2)c1C(N)=O` was tested, and the inhibition was -2.5%.
`CCCCNc1nc(NC)nc(Cl)c1SC` was tested, and the inhibition was 0.4%.
Work on `C=CCn1sc(N)c(C(=O)OCC)c1=S` yielded an inhibition of -8%.
With `COc1ccc(NC(=O)c2ccc(S(=O)(=O)N3CCOCC3)cc2)c(OC)c1` the inhibition was 7.2%.
Compound `COc1ccc(NC(=O)N2CCCC2C(=O)Nc2ccc(C)cc2)cc1` (configuration not stated) has an inhibition of 1.2%.
Work on `Oc1ccc(/C=N\Nc2cc(N3CCOCC3)nc(N3CCOCC3)n2)c(O)c1` yielded an inhibition of 32.2%.
`Oc1ccc(/C=N/Nc2ccc(C(F)(F)F)cn2)cc1O` was tested, and the inhibition was 61.6% (active).
With `Fc1ccc(C2=CC(c3ccco3)n3ncnc3N2)cc1` (configuration not stated) the inhibition was -42.5%.
For `O=C1COc2ccc(C(=O)/C=C/c3ccccc3)cc2N1`, the inhibition was 7.8%.
With `COc1cc(C)c(NC(c2ccccc2)c2ccccc2)cc1OC` the inhibition was 16.1%.
`CCCc1cc(C(=O)Cc2ccc(C(=O)OCC)o2)c(O)cc1O` was tested, and the inhibition was -21.9%.
`Oc1ccc(/C=N/NC(=S)Nc2cccnc2)c(O)c1` showed an inhibition of -1.2%.
Work on `[N-]=[N+]=CC(=O)CNC(=O)[C@@H](Cc1ccccc1)N1C(=O)c2ccccc2C1=O` yielded an inhibition of -1.7%.
In the case of `Cc1ccc(NC(=O)COC(=O)c2ccc3c(c2)C(=O)N(CCc2ccccc2)C3=O)c(C)c1`, the inhibition was 4.6%.
In the case of `O=C(O)c1ccc(-c2nc(-c3ccc(Cl)c(Cl)c3)cs2)cc1`, the inhibition was -3.3%.
`NC(=O)c1c(NC(=S)Nc2ccc(F)cc2)sc2c1CCCC2` gave an inhibition of 18.7%.
`CCOC(=O)C1CCN(Cc2c(O)ccc3ccccc23)CC1` gave an inhibition of 28.5%.
`COc1ccc(N2CCC(CNC(=O)Nc3ccc(Cl)cc3)C2)cc1` (configuration not stated) gave an inhibition of 37%.
`COc1ccc(/C=N/NC(=O)c2ccc(N)cc2)cc1Cn1cc([N+](=O)[O-])cn1` showed an inhibition of 2.9%.
